± gives the standard deviation of the averaged measurements. Whole data set: some 33,000 sequences, median “E-score (rank enrichment, -0.5 to 0.5)” near -0.0028, cut for the highest 2% near 0.23. For the sample, the highest values were picked, then their nearest neighbours and some sequences at random.
What follows are sequences tested on 2Sb-muMax20 (muMax20 with two 1,3-bis(methyl)benzene Cys staples, A13C/A17C and Q88C/A92C, C-terminal Lys) (assay: PBM 8-mer E-score (E-score (rank enrichment, -0.5 to 0.5)); higher = stronger preferential binding).
Experimental: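 Protein binding microarray (universal PBM chip covering all 10-mers in fixed probe flanks) with chemically synthesized human Max(13-93) bHLH-LZ analogs (not full-length Max) bearing noncanonical residues (hArg, Tha, Aib, Nle at 65) and aromatic Cys staples. Read-out per 8-mer (and its reverse complement): E-score (rank-based enrichment, -0.5 to 0.5) and Z-score of median probe intensity.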

Sequence	PBM 8-mer E-score
ATTTTATA	0.206 ± 0.038
CCCAAATA	0.24 ± 0.02
CAAGGGGA	0.24 ± 0.015
CTGGTGGA	-0.184 ± 0.0071
AGTATATG	0.153 ± 0.051
CCCCTTCC	-0.0525 ± 0.1
ACTTCAAA	-0.125 ± 0.065
AAAGGCGA	0.17 ± 0.0091
GCTGTATA	0.218 ± 0.05
AAATATAA	0.21 ± 0.022
AATCAAAC	0.16 ± 0.021
CAAGTGTA	0.231 ± 0.042
CCTGACCC	-0.146 ± 0.077
CGGCGCAA	-0.0906 ± 0.015
CATAACCA	0.16 ± 0.018
GATGACCC	-0.157 ± 0.019
AAAATGCC	0.00067 ± 0.042
CGAAGGCC	-0.212 ± 0.015
ACTTGTTA	0.173 ± 0.0031
AACATGGA	-0.00271 ± 0.005
CTCCCCTC	0.147 ± 0.072
AATTTGGG	0.29 ± 0.015

Sequence	PBM 8-mer E-score
GTGGGGAA	0.293 ± 0.012
GGTTTAAC	-0.0252 ± 0.0077
AAATAGTA	0.175 ± 0.0028
GGGGTTGA	0.138 ± 0.03
AACCCAAT	-0.0928 ± 0.095
CACATTCC	-0.108 ± 0.075
ATCGTTGG	-0.105 ± 0.092
ACCCTCTG	-0.181 ± 0.025
ATAATGGA	0.185 ± 0.0033
CTGAGTCA	-0.163 ± 0.1
ACTATAGT	0.299 ± 0.039
AATGTGGG	0.248 ± 0.054
ATTAATTC	0.105 ± 0.042
ACTCCGAC	-0.182 ± 0.046
GTAATAGA	0.253 ± 0.0043
ATGAGGGC	0.0989 ± 0.0016
GTACGTTA	0.0622 ± 0.061
AGTATCCG	-0.139 ± 0.029
ACATACAG	0.188 ± 0.014
ATGGGGTA	0.249 ± 0.034
ATTACACC	0.254 ± 0.06
CAATATTA	0.106 ± 0.017

Sequence	PBM 8-mer E-score
CCCCACCC	0.282 ± 0.076
CAATTCCA	0.021 ± 0.024
ATATTAGG	0.287 ± 0.008
ACCGTCCG	-0.254 ± 0.034
AATAGCTC	0.0405 ± 0.046
ATTACACG	0.0209 ± 0.026
GATAGCTA	0.0488 ± 0.04
CAGTATAC	0.0863 ± 0.1
ACCCAAGA	0.0956 ± 0.071
AACATAAG	0.118 ± 0.021
ATATTCAT	0.238 ± 0.022
AATAGGGA	0.23 ± 0.0053
TACTAATA	0.112 ± 0.037
CGCCCTCC	0.0189 ± 0.097
ATCTTAAC	0.0878 ± 0.048
CAGCCTCG	-0.0714 ± 0.034
GCATAACC	0.0156 ± 0.029
TATACAAA	0.176 ± 0.037
CAGGAAAC	-0.0883 ± 0.035
CAATACAA	0.234 ± 0.0058
GAACTAGA	0.067 ± 0.017
AAATTATA	0.253 ± 0.069

Sequence	PBM 8-mer E-score
GACCCCTC	0.0964 ± 0.036
ATAAGTAC	0.236 ± 0.016
TGCATTAA	0.267 ± 0.01
AATAGTTC	0.0849 ± 0.052
CAACTTGC	-0.1303 ± 0.0012
ACATGCAT	0.363 ± 0.013
GTTGTCCA	0.00715 ± 0.051
GACCTGGA	-0.164 ± 0.035
CATCAATA	0.0338 ± 0.066
ACGTGAGG	0.0924 ± 0.012
ACCAACTA	0.0506 ± 0.082
ACTTTCGA	0.0801 ± 0.036
TACGTGCA	0.1615 ± 0.00067
CATATCCG	0.0256 ± 0.071
ACCGCATA	0.0507 ± 0.032
ATTAAATA	0.208 ± 0.023
TCGGGCAA	-0.0563 ± 0.02
CCTACTAG	0.0815 ± 0.034
GCTCTGCA	-0.0815 ± 0.037
CATAGACA	0.0657 ± 0.028

Source: the supplement of paper PMC12636033
